Bioassay records as filed in PubChem.
This is a sample that favours compounds with a hit; in the whole collection about 3.4% have one here.
FBW7 activator: activators of human E3 ligase FBW7 | 650,000 tested, 0.13% active | AlphaScreen FBW7–phospho-cyclin E peptide binding, activator screen | normalized activity (activation), % at 26.1 µM; in the data active means normalized activity above about 1.9%;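 further: purified mutant Fbw7 with reduced substrate affinity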
GPR151 activ: activators of human GPR151; AID 1508602; Q8TDV0; PathHunter beta-arrestin GPR151 cells, luminescence; activation, % at 11.2 µM; 650,000 tested, 1% active; in the data active means activation above about 4.9%
Target sequence (Q8TDV0 whole entry, looked up): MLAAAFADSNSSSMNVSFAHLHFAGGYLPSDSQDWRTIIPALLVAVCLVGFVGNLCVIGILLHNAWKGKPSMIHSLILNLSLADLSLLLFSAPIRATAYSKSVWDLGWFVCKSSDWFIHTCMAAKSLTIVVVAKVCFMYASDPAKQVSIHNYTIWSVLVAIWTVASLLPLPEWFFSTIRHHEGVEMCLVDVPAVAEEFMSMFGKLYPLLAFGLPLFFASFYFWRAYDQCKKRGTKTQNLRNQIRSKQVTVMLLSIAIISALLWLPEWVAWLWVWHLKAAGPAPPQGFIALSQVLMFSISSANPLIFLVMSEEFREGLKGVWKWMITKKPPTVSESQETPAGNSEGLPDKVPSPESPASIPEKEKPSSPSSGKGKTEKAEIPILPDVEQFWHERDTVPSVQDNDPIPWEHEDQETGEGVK
MITF primary: blocks human microphthalmia-associated transcription factor | AlphaScreen MITF homodimerization, bead proximity signal | inhibition, % at 2.6 µM | 650,000 tested, 0.91% active | AID 1259374; in the data active means inhibition above about 50%
TEAD-YAP inh: TEAD-YAP interaction inhibition | HEK-TIYL cells, TEAD-Gal4/YAP UAS-luciferase luminescence | inhibition, % at 9.12 µM | 640,000 tested, 1.4% active | AID 1259422; in the data active means inhibition above about 32%
GPR151 conf act: confirmation of human GPR151 activators. AID 1508609. GPR151 PathHunter beta-arrestin cells, luminescence, 90 min; % of EA-reagent control over plate median. 6,700 tested, under 10 active. activation, % at 11.2 µM. shares compounds with GPR151 activ;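 active means mean percent activation across replicates above the confirmation screen cutoff of 4.91%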
GPR119 counter: counter-screen for GPR151 activators: effect on human GPR119; shares compounds with GPR151 activ; GPR119 PathHunter beta-arrestin cells, luminescence, 90 min; 0 = compound-well median, 100 = enzyme-acceptor control; activation, % at 11.2 µM; 6,700 tested, 0.3% active; AID 1508611;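 active means mean percent activation in the counterscreen above 29.09%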;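 further: counterscreen on off-target GPR119 to flag nonselective hits from the GPR151 activator screen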
A number is an active result; 0 = inactive; - = no result given; ! = not active in a repeat.

SMILES	FBW7 activator	GPR151 activ	MITF primary	TEAD-YAP inh	GPR151 conf act	GPR119 counter
FC(F)(F)c1ccc(Cn2cnc3c(NC4CCN(Cc5ccccc5)CC4)nc(Nc4ccccc4)nc32)cc1	0	0	0	0	-	-
O=C(OC1CCCCC1=O)c1ccc(S(=O)(=O)NCc2ccco2)cc1 (stereo not drawn)	0	0	0	0	-	-
COc1ccc(N(CC(O)CN2CCOCC2)S(=O)(=O)c2ccc(C)cc2)cc1 (stereo not drawn)	0	0	0	0	-	-
CC(=O)c1cc(C)ccc1OC(=O)c1ccc([N+](=O)[O-])cc1	0	6.4	0	0	0	0
CN1CCN(Cc2cn[nH]c2-c2ccc(Cl)cc2)CC1	0	0	0	0	-	-
Cc1nnc(Nc2ccc(OC(F)F)cc2)[nH]c1=O	0	0	0	0	-	-
Cc1c(Cl)cccc1NC(=O)CN1CCC(NC(=O)C2CCCCC2)CC1	0	8.4	0	0	0	0
COc1cccc(CCNC(=O)c2cc(COc3ccc4ncccc4c3)on2)c1	0	5.9	0	0	0	0
COc1ccc2nc3sc(C(=O)N4CCN(c5ccccc5OC)CC4)c(N)c3cc2c1	0	0	0	0	-	-
Cc1ccc([N+](=O)[O-])c(OCCOCCN2CCc3ccccc3C2)c1	0	5.7	0	0	0	0
O=C(Nc1ccc(N2CCOCC2)cc1)c1cccc(-n2ncc3c2CCNC3)c1	0	0	0	0	-	-
COc1cc(NC(=S)N2CCC(C(N)=O)CC2)cc(OC)c1	0	7.5	0	0	0	0
CNc1nc(Cl)c(SC)c(Cl)n1	0	0	0	0	-	-
Cc1cccc(-c2nc(CS(=O)CC(=O)N3CCCC3)c(C)o2)c1 (stereo not drawn)	0	8.2	0	0	0	0
CCN(CC)c1nc(NCCO)nc(N2CCN(c3ccccn3)CC2)n1	0	7.6	0	0	0	0
CCOc1ccc(CN(CCc2ccc3c(c2)OCO3)Cc2cc(OC)c(OC)cc2OC)cc1	0	0	0	0	-	-
Cc1ccc(NC(=S)N(CCN2CCCCCC2)Cc2ccco2)cc1	0	0	0	0	-	-
O=C(Nc1ccccc1[N+](=O)[O-])c1ccc(Cl)c(S(=O)(=O)NC2CCCC2)c1	0	0	0	0	-	-
O=c1c2ccccc2nc(SCc2ccncc2)n1CC1CCCO1 (stereo not drawn)	0	6.2	0	0	0	0
Cc1ccc(OCC(=O)Nc2ccncc2)cc1C	0	4.9	0	0	0	0
CCOc1ccc(NC(=O)CC2(c3ccc(OC)cc3)C(=O)c3ccccc3C2=O)cc1	0	5.4	0	0	0	0
CCS(=O)(=O)Nc1cc([N+](=O)[O-])ccc1OC	0	0	0	0	-	-
Cc1nnc2ccc(SCC(=O)NCc3csc(-c4cccs4)n3)nn12	0	5.6	0	0	0	0
CCc1cc2c(SCC(=O)c3cccs3)ncnc2s1	0	5.1	0	0	0	0
C=CCNC(=S)NNc1nc(N2CCCC2)nc(N2CCCC2)n1	0	0	0	0	-	-
SMILES	FBW7 activator	GPR151 activ	MITF primary	TEAD-YAP inh	GPR151 conf act	GPR119 counter
c1ccc(CNc2nc(Nc3ccncc3)nc3c2ncn3-c2ccccc2)cc1	0	6.6	0	0	0	0
CCCOc1ccc(/C=C2\SC(=S)N(C)C2=O)cc1	0	0	0	0	-	-
Nc1c(-c2ccccc2)c(-c2ccccc2)nn1Cc1ccccc1	0	6.9	0	0	0	0
O=C(CSc1cn(CC(=O)N2CCOCC2)c2ccccc12)NC1CCCC1	0	5.4	0	0	0	0
COc1ccc(CCNc2ncnc3nc(-c4cccc(N)c4)[nH]c23)cc1	0	5.2	0	0	0	0
CCOC(=O)N1CCC(N(CCN(C)C)C(=S)Nc2cc(C)cc(C)c2)CC1	0	7.7	0	0	0	0
COc1ccc(NC(=O)c2oc3ccccc3c2NC(=O)c2ccccc2OC)cc1	0	0	0	0	-	-
CNc1nc(-c2ccc3c(c2)CCN3C(C)=O)c(C)s1	0	0	0	0	-	-
CCCCN(CC)c1ncnc2scc(-c3ccccc3)c12	0	8.0	0	0	0	0
CCN(CC)c1cc(N)c([N+](=O)[O-])cc1F	0	6.5	0	0	0	0
Cc1cc(=O)n(C)c(=O)n1CCCCBr	0	0	0	0	-	-
Cc1oc(C(=O)O)cc1CSCc1ccoc1C(=O)O	0	6.1	0	0	0	0
CCCCNc1nc(SCC(=O)Nc2ccc(OCC)cc2)nc2ccccc12	0	0	0	0	-	-
CC1(C(=O)NC2CCCCCC2)CN(S(C)(=O)=O)CC(=O)N1c1ccc(Cl)cc1 (stereo not drawn)	0	7.7	0	0	0	0
COc1cc(C(=S)N2CCCC2)cc(Cl)c1O	0	0	0	0	-	-
CS(=O)(=O)c1ccc2nc(NC(=O)CS(=O)(=O)c3ccc(Cl)cc3)sc2c1	0	5.4	0	0	0	0
CCOc1ccc(NC(=O)CSc2nc(NCCc3ccccc3)c3ccccc3n2)cc1	0	6.0	0	0	0	0
CCCOc1cccc(C(=O)Nc2ccc3nn(-c4ccc(OCC)cc4)nc3c2)c1	0	0	0	0	-	-
Cc1ccc(C(=O)N/N=C/c2ccc([N+](=O)[O-])s2)cc1	0	0	0	0	-	-
CC(=O)c1ccc(S(=O)(=O)NCCc2cn3ccc(C)cc3n2)cc1	0	5.0	0	0	0	0
CC(C)c1ccc(Nc2nccn3c(-c4ccc(O)cc4)cnc23)cc1	0	0	0	0	-	-
O=C(NC1c2ccccc2Oc2ccccc21)c1ccncc1	0	0	0	0	-	-
Cc1ccccc1Cc1c(C)nc2nc(SCC(=O)NC(C)(C)C)nn2c1C	0	15.6	0	0	0	0
Cc1ccc(N2CC(NC(=O)NCc3ccco3)CC2=O)cc1C (stereo not drawn)	0	5.8	0	0	0	0
O=C(c1c(F)cccc1F)N1CCCC(c2nc(-c3ccncc3)no2)C1 (stereo not drawn)	0	0	0	0	-	-
CC(=O)CC(=O)NC(C)c1ccccc1 (stereo not drawn)	0	0	0	0	-	-
CC(C)C1=CC(=Nc2ccc(S(N)(=O)=O)cc2)C=C(C(C)C)C1=O	0	14	0	0	0	0
Cc1cc(NS(=O)(=O)c2ccc3c(c2)OCCN3C)ccc1Br	0	9.0	0	0	0	0
